Hits are enriched below; roughly 14% of the tested compounds scored in any of these assays.
Shiga inhibitor – inhibitors of Shiga toxin in Vero cells; Vero cells, Shiga toxin protein synthesis inhibition reporter; inhibition, % at 38.7 µM; 9.2% of 290,000 active; AID 2315; in the data active = inhibition mostly above about 28%, no sharp cut-off; inactive = mostly below about 43%
LmPK inh – inhibitors of Leishmania mexicana pyruvate kinase; Q27686; purified LmPK, Kinase-Glo ATP luminescence, 1 h; Potency, µM (highest dose often 57.5 µM), usual class: inhibitors; 0.37% of 290,000 active
Target sequence (Q27686 whole entry, looked up): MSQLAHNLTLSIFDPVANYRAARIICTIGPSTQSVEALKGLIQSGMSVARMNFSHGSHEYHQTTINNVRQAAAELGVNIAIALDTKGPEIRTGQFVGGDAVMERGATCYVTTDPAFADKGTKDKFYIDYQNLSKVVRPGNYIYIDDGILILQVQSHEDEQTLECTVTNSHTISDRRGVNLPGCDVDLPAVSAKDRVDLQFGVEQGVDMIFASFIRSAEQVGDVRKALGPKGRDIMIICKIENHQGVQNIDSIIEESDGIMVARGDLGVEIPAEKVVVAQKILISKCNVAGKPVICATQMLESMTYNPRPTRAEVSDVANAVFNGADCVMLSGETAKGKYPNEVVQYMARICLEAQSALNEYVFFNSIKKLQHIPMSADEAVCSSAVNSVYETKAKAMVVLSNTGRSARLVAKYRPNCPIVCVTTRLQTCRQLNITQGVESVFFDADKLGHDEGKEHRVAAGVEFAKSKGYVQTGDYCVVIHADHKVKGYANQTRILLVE
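Purified LmPK (0.1 nM) with 0.5 mM PEP and 0.1 mM ADP in imidazole buffer pH 7.2 with MgCl2/KCl, 1 h at room temperature. ATP formed was read by luciferase luminescence and normalized to no-enzyme and uninhibited controls.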
Cycloheximide cs – affects cycloheximide protein synthesis inhibition readout, counter-screen; cell reporter, cycloheximide protein synthesis inhibition counterscreen; max response, %; 12% of 300,000 active; AID 2314; in the data active = max response mostly above about 13%, no sharp cut-off; inactive = mostly below about 14%; note: read at 38.3 µM for the half of the compounds with a filed dose
Giardia FBPA inh – inhibitors of Giardia lamblia fructose-1,6-bisphosphate aldolase. A8B2U2. purified Giardia FBPA. Potency, µM (doses to about 59.6 µM), usual class: inhibitors. 0.71% of 290,000 active. AID 2451; note: nearly all actives have a fitted effect of over 55% in size
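40 nM FBPA preincubated 10 min at RT with compound (up to 57.5 uM final), then substrate plus GAPDH/TPI/NAD/arsenate coupling and diaphorase/resazurin added. Fluorescence read after 20 min at RT, 525/598 nm.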
NS1 inh – influenza NS1 inhibition; Potency, µM (top dose mostly 46.1 µM); 0.4% of 270,000 active; AID 2326; calls by dose curve; note: actives are rising curves; nearly all actives have a fitted effect of over 50% in size
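OD600 was taken as the measure of yeast growth restored by compound in an NS1-expressing S. cerevisiae strain. Cells had been washed out of glucose medium and diluted 1:100 into galactose -URA medium, pH 6.0.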
A number is an active result; i = inactive; ? = inconclusive; nt = no result shown; [ ] = dose if it differs, or a comment. Unless noted, calls come from the whole dose curve; as a rule, active = well fitted curve in the direction sought with a large enough effect; inconclusive = small, poorly fitted or top-dose-only effect, or another doubt; inactive = no such curve, though single readings can be large; an effect the other way counts as inactive or inconclusive.

SMILES	Shiga inhibitor	LmPK inh	Cycloheximide cs	Giardia FBPA inh	NS1 inh
N#CCCn1cc(CNC2CCC(O)CC2)c2ccccc21 (centres undefined)	i	i	i	i	i
O=C(Cc1ccccc1Nc1c(Cl)cccc1Cl)OCO/N=[N+](\[O-])N1CCCC1	i	nt	i	?	nt
COC(=O)c1ccc(NC(=O)CSc2ccc(-c3ccccn3)nn2)cc1	i	i	i	nt	i
COc1cc(/C=N/NS(=O)(=O)c2ccc(C)cc2)ccc1OCc1ccc(C(=O)O)cc1	146	i	42	i	nt
O=C(Nc1ccc(Nc2ccccc2)cc1)C1CC1	i	i	21	i	i
O=C(NCc1ccc(F)cc1)c1noc2c1CCCC2	i	i	20.5	i	i
Cc1nc2ccccc2c(=O)n1CCc1ccccc1	i	i	16	i	i
Cc1nc2ccc(NC(=O)Cc3ccsc3)cc2s1	i	i	28	i	i
O=S(=O)(c1ccc(Cl)cc1)N1CC1c1ccccc1 (centres undefined)	i	i	i	i	?
Cc1ccccc1OCCSc1nc2ccccc2n1CCC(=O)O	nt	i	i	i	i
CCNC(=S)NNC(=O)c1csc(C(C)C)c1	77	i	51	i	i
CCCC(=O)N1CCN(c2ccc(NC(=O)c3ccco3)cc2)CC1	i	i	i	i	i
COc1ccc(N(C(=O)Cn2nnc3ccccc32)C(C(=O)NCc2ccco2)c2ccc(C)o2)cc1 (centres undefined)	i	i	30	i	i
CC1COc2ccccc2N1S(=O)(=O)c1cc(Cl)ccc1Cl (centres undefined)	i	i	i	i	i
CN(Cc1ccccc1)C(=O)COc1cc(Cl)ccc1Cl	i	i	i	i	i
Nc1ccc(Br)c2cccnc12	i	i	i	?	i
CCCc1ccc(-c2ccc(/C=C/C(=O)O)cc2)nc1	61	i	i	i	i
COc1ccc(NC(=O)N2CCc3ccccc3C2)cc1	78	i	63	i	i
COc1ccc(C(=O)[C@]2(C)C=C(c3ccc(OC)cc3)[C@H](C)C2)cc1	nt	nt	nt	i	nt
O=C(Nc1nccs1)c1ccc2c(c1)OCO2	65	i	20	i	i
COc1cccc(-c2nc(N3CCCC3)c3ccccc3n2)c1O	i	i	i	i	i
CCN(C(=O)c1cccc(Br)c1)c1ccccc1	i	i	i	i	i
Cc1nn(CCO)c2ncc(C(=O)c3cc(F)ccc3O)cc12	i	i	i	i	i
CCOc1cccc(CN2CCC(n3nccc3NC(=O)C3CC3)CC2)c1O	i	i	i	nt	i
COc1cccc(Cn2c(=O)c(C)nc3cnc(Nc4ccccc4)nc32)c1	nt	nt	nt	i	nt
SMILES	Shiga inhibitor	LmPK inh	Cycloheximide cs	Giardia FBPA inh	NS1 inh
O=C(CCc1ccccc1)Nc1cc2c(cc1Cl)OCCO2	80.0	i	47.3	i	i
Cc1ccc(NC(=O)Cn2cccc2)c(Br)c1	44.5	i	i	i	i
O=C(NCCCNC(=O)c1ccccn1)c1ccc(F)cc1	i	i	i	i	i
COc1ccccc1-n1c(SCC(=O)NCC2CCCO2)nc2c([nH]c3ccccc32)c1=O (centres undefined)	i	i	i	nt	i
C=CCOc1ccc(/C=N/N2C(=O)C(CC(=O)Nc3ccc(F)cc3F)SC2=NC)cc1 (centres undefined)	29.7	i	21.3	i	?
N#C/C(=N\Nc1ccccc1)C(=N)N1CCCCCC1	71	i	38	i	i
COc1ccc(CN2CCC3C=CCC(C(=O)O)C3C2=O)cc1OC (centres undefined)	i	nt	i	i	nt
Cc1csc(NC(=O)c2ccc3nc[nH]c3c2)n1	i	i	52.3	nt	i
CCc1n[nH]c(=S)n1/N=C/c1cc(OC)cc([N+](=O)[O-])c1O	i	i	i	?	nt
Cn1cnc2cc(NCc3ccccc3Cl)ccc21	105	i	39	i	i
CCCCNC(=O)COC(=O)c1ccc(C)c(NC(=O)c2ccco2)c1	i	i	i	i	nt
O=C(c1ccco1)N1CCN(c2ccc(Cl)cc2)CC1	79	i	37	i	i
O=C(COc1ccccc1)Nc1cc(Cl)ccc1Cl	37	i	18	i	i
COc1ccc(/C=C/C(=O)c2ccccn2)cc1	i	8.91µM	23.6	?	nt
Cc1ccc2[nH]c(-c3ccccc3)c(CN(C)C)c(=O)c2c1	i	i	41	i	i
Cc1cc(/C=C(\C#N)C(=O)Nc2ccccc2)c(C)n1-c1ccc2c(c1)OCO2	43.5	i	41.1	i	i

Screening results (PubChem BioAssay)
